Lassa entry inh – inhibitors of Lassa virus binding or cell entry; Lassa virus pseudotype entry inhibition, cell reporter; 300,000 compounds, 1.2% hits; Potency, µM (top dose mostly 37.9 µM), inactives show top-dose activity change, negative = inhibition, most hits filed as inhibitors; AID 540256; calls by dose curve; tested in HEK293 cells; further: potency means the concentration at half of the fitted maximal effect; nearly all actives have a fitted effect of over 50% in size
Giardia FBPA inh – blocks Giardia fructose-bisphosphate aldolase activity. A8B2U2. purified Giardia FBPA. Potency, µM (doses to about 59.6 µM), for inactives: at the top dose activity, negative = inhibition, usual class: inhibitors. 290,000 compounds, 0.71% hits. AID 2451; further: potency means the concentration at half of the fitted maximal effect; nearly all actives have a fitted effect of over 55% in size
Target sequence (A8B2U2 whole entry, looked up): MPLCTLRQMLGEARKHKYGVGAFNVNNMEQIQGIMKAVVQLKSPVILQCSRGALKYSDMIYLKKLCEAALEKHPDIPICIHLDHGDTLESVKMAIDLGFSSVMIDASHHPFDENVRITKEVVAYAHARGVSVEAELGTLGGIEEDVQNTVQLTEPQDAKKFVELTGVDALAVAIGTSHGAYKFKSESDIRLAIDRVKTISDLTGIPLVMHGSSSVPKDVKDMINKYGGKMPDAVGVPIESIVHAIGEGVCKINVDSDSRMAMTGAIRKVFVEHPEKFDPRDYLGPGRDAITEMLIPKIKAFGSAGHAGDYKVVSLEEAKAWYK
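40 nM FBPA preincubated 10 min at RT with compound (up to 57.5 uM final), then substrate plus GAPDH/TPI/NAD/arsenate coupling and diaphorase/resazurin added. Fluorescence read after 20 min at RT, 525/598 nm.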
FMDV inh – foot and mouth disease virus antiviral activity; FMDV antiviral cell-based qHTS; Potency, µM (doses to about 57.9 µM), without a hit: at the top dose activity change, negative = inhibition, hits mostly inhibitors; 410,000 compounds, 1.2% hits; calls by dose curve; tested in HEK293T cells; further: read-out not given here; potency means the concentration at half of the fitted maximal effect; nearly all actives have a fitted effect of over 45% in size
Marburg entry inh – Marburg virus entry inhibition. Marburg virus pseudotyped entry inhibition, cell reporter. Potency, µM (series often up to 37.8 µM), inactives show at the top dose activity change, negative = inhibition, actives largely listed as inhibitors. 300,000 compounds, 1.8% hits; calls by dose curve; tested in HEK293 cells; further: potency means the concentration at half of the fitted maximal effect
HCV inh – blocks hepatitis C virus; Huh7.5.1 HCVcc-Cre infection, luciferase reporter, 44 h; Potency, µM (top dose mostly 41.8 µM), for the others: at the top dose activity change, negative = inhibition, usual class: inhibitors; 340,000 compounds, 3.4% hits; AID 651820; further: potency means the concentration at half of the fitted maximal effect
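HCVcc-Cre virus at an moi near 0.5 was added right after compound to cells cultured 4 h from seeding (1,000 cells/well). Luciferase activity was determined 44 h later, 15 min after substrate addition at RT.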
HCMV inh – human cytomegalovirus inhibition. HFF cells, HCMV-luciferase reporter, 72 h; hits give low values. activity change, negative = inhibition, % at 57.5 µM. AID 1259415. 410,000 compounds, 4.5% hits; in the data active means activity change below about -60%; inconclusive means no clear call, values can overlap the other calls; inactive means above about -39%
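Compounds were evaluated in HFFs infected with an HCMV luciferase reporter virus (MOI 1 PFU/cell). Luciferase in lysates collected 72 h post infection served as the replication measure.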
* marks the source's active call; other numbers are inactive results; ? = inconclusive; nt = not tested or not shown; [ ] = dose if it differs, or a comment. Compounds with a hit are over-represented: about 8.3% of the library has one in this group of screens. Unless noted, the call rests on the fitted dose curve; in most records, active means well fitted curve in the direction sought with a large enough effect; inconclusive means small, poorly fitted or top-dose-only effect, or another doubt; inactive means no such curve, though single readings can be large; an effect the other way counts as inactive or inconclusive. On the % scale 0 is the no-effect control and ±100 the full control effect.

SMILES | Lassa entry inh | Giardia FBPA inh | FMDV inh | Marburg entry inh | HCV inh | HCMV inh
Cc1ccccc1CCNC(=O)Cn1nc(C)c2c(C)n(-c3ccccc3)nc2c1=O | nt | 27.6% | -17.1% | nt | ? | -39.2
FC(F)(F)c1ccc2c(c1)N(CCCN1CCN(CCCl)CC1)c1ccccc1S2 | ? | -23.2% | 11.2µM* | 20µM* | ? | -73.1*
CCOC(=O)C(=O)Nc1nc(-c2ccc3c(c2)CCN3C(=O)C2CC2)c(C)s1 | 29.5%[46.1 µM] | ? | 0.0% | 10.9%[46.1 µM] | 3.4% | 5.2
COc1cccc(Nc2ncc3nc(CCc4ccccc4)c(=O)n(Cc4cccs4)c3n2)c1 | nt | 1.8% | -15.8% | nt | nt | nt
Cc1ccc(C2SCC(C(=O)O)N2C(=O)c2ccc(F)cc2)cc1 (centres undefined) | 8.0% | 17.5% | -7.6% | 0.5% | 8.6% | -34.7
NC(=O)CSc1ncnc2c1nnn2Cc1ccc(F)cc1 | -18.1% | 5.0% | 35.5µM* | ? | -15.7% | -14.8
O=C(N/N=C1\C[C@@H](O)[C@@H](O)[C@@H]2[C@@H]3C(=O)N(Cc4ccc5c(c4)OCO5)C(=O)[C@@H]3CC[C@H]12)OCc1ccccc1 | nt | nt | nt | -2.2%[14.2 µM] | nt | nt
COc1ccc(-c2csc(C(C)(O)c3cccc(OC)c3)n2)cc1 (centres undefined) | nt | nt | ? | nt | nt | -65.3*
COc1ccc(CNc2nc(-c3ccco3)nn2S(=O)(=O)c2ccc3ccccc3c2)cc1OC | -3.0%[46.1 µM] | nt | 10.2% | -5.7%[46.1 µM] | nt | 8.8
Cc1ccc(COC(=O)c2cc(S(=O)(=O)N3CCCCC3)ccc2N2CCOCC2)cc1 | 7.08µM* | nt | ? | ? | ? | -27.3
CCCOc1ccc(CNC(=O)c2cc3oc4ccccc4c3n2C)cc1 | nt | nt | 5.9% | ? | nt | -85.9*
O=C(O)c1cnn(-c2nc(-c3cccc([N+](=O)[O-])c3)cs2)c1C(F)(F)F | nt | 2.6% | 3.5% | nt | -2.9% | -93.8*
O=C(Nc1cccc(-c2cccc(Cl)c2)c1)C1CCN(Cc2ccc(CO)o2)CC1 | -9.9%[46.1 µM] | 5.3% | -16.1% | -23.5%[46.1 µM] | 10µM* | ?
CCOC(=O)C1CCN(Cc2ccc(O)c3ncccc23)CC1 | -24.9% | ? | -26.3% | ? | 10µM* | ?
N#Cc1ccc(CN2CCC3(CC2)CCN(S(=O)(=O)c2ccccc2)CC3)cc1 | nt | 0.4% | ? | nt | nt | nt
COc1ccc(CCNc2cc(C)nc3c(-c4ccc(Cl)cc4)cnn23)cc1OC | -4.0% | -9.9% | -28.3% | -11.5% | ? | 34.2
COc1cc(S(=O)(=O)Nc2ccc3nc(C)sc3c2)ccc1NC(C)=O | nt | nt | 6.0% | nt | ? | -88.3*
O=C(c1cccc(F)c1)N1CCC[C@@]2(CCN(c3ccccc3)C2)C1 | nt | -13.7% | -22.4% | nt | nt | nt
Cc1ccc(SCC(CC(C)C)N2CCN(C)CCC2=O)cc1 (centres undefined) | nt | 3.5% | nt | nt | nt | nt
CCN1C(=O)[C@H]2[C@@H](c3ccc(-c4ccc(F)cc4)c(OC)c3)N3CCC[C@@]3(C(=O)OC)[C@H]2C1=O | nt | nt | -26.8% | nt | 3.16µM* | 37.9
Cc1ccc(CN2CCSc3ccc(C(=O)N4CCOCC4)cc32)cc1 | nt | nt | 5.3% | nt | -22.7% | nt
COc1ccc(-n2nc(C(=O)NCC(=O)NCc3ccc(F)cc3)c3ccccc3c2=O)cc1OC | ? | 3.0% | ? | ? | 12.6µM* | -17.8
CCCN1CCC(=O)N(C(CSc2ccc(C)cc2)CC(C)C)CC1 (centres undefined) | nt | -1.0% | nt | nt | nt | nt
N#Cc1c(N)n(C2OC(CO)C(O)C2O)c2ncnc(N)c12 (centres undefined) | 1.78µM* | nt | -6.0% | 0.501µM* | ? | -99.0*
CCOc1cccc(/C=N/NC(=S)Nc2ccccc2[N+](=O)[O-])c1O | nt | 7.7% | 1.78µM* | nt | -11.7% | -70.2*
SMILES | Lassa entry inh | Giardia FBPA inh | FMDV inh | Marburg entry inh | HCV inh | HCMV inh
COc1ccc(CCN2C(=O)c3cccc4c(C(=O)N5CCCCC5)ccc(c34)C2=O)cc1OC | ? | 3.0% | 14.1µM* | ? | -23.4% | -64.9*
CSc1ccc(Cl)c(C(=O)Nc2ccc(Cl)cn2)c1 | -10.8%[46.1 µM] | -10.5% | -2.1% | ? | -19.1% | ?
Cc1cccc(/C=N/Nc2cc(N3CCOCC3)nc(N3CCOCC3)n2)c1 | ? | -21.0% | 0.0% | 1.41µM* | 6.31µM* | -14.5
COc1ccc(OC(=O)c2nc(SCc3ccccc3C)ncc2Cl)cc1 | 16.4%[46.1 µM] | nt | -28.4% | ? | nt | 1.3
Cc1cccc(CSc2nc3c(sc4ccccc43)c(=O)n2CCC(=O)NC(C)C)c1 | 21.9%[46.1 µM] | nt | -23.8% | 13.1%[46.1 µM] | nt | -60.8*
COc1ccc(C(=O)Nc2ccc(S(=O)(=O)N(C)c3ccccc3)cc2)cc1 | ? | nt | ? | ? | 12.6µM* | -68.9*
N#Cc1cccc2c1-c1ccccc1/C2=N/NC(N)=S | ? | ? | 35.5µM* | ? | 12.6µM* | nt
CCCn1c(-c2cccc(F)c2)nc2c1c(=O)[nH]c(=O)n2Cc1ccccc1 | ? | 3.3% | -18.5% | -22.7%[46.1 µM] | 4.2% | -12.8
CC(=O)OC[C@H]1O[C@@H](O/N=C(\C)CCN2CCCCc3nc(C)c(C)cc32)[C@H](OC(C)=O)[C@@H](OC(C)=O)[C@H]1OC(C)=O | nt | -0.3%[12.9 µM] | nt | nt | nt | nt
CS(=O)(=O)NC1CCN(Cc2ccccc2)CC1 | 9.1% | 7.8% | 22.4% | 3.9% | 8.2% | 18.8
CCCCNC(C(=O)Nc1ccc([N+](=O)[O-])cc1Br)c1ccccc1 (centres undefined) | 11.7% | ? | -18.2% | ? | 4.4% | -25.5
Cc1sc(N)nc1-c1ccc2c(c1)OCCO2 | nt | -23.0% | 50.3% | nt | 14.4% | 31.1
CC(=O)/C=C/c1ccccc1Oc1c(F)c(F)nc(F)c1F | nt | 5.0% | 31.6µM* | nt | -18.7% | -67.0*
O=C1CN(S(=O)(=O)c2ccccc2)CCN1 | -2.3% | nt | 17.0% | 3.9% | -1.7% | 12.1
COC(=O)C1=NOC2(C=C(Br)C(OC)=C(Br)C2=O)C1 (centres undefined) | ? | -0.4%[12.9 µM] | nt | -41.8%[14.2 µM] | nt | nt
COC(=O)NNC(=O)COc1ccc(Cl)cc1 | ? | 0.0% | 15.7% | -1.6% | 16.7% | -108.4*
O=C(/C=C/c1ccccc1Cl)c1cccnc1 | ? | -0.6% | 14.1µM* | ? | ? | -14.6
COc1ccc2[nH]cc(CCN(C)C)c2c1 | nt | -6.5% | -23.4% | ? | -8.9% | -8.6
COc1ccc(NC(=O)CSc2nc(C)cc(C)c2C(=O)Nc2ccccc2OC)cc1 | -6.4%[46.1 µM] | nt | 8.3% | -9.4%[46.1 µM] | nt | 0.7
CCOc1ccc(CCNC(=O)COC(=O)/C=C/c2ccccc2)cc1OCC | 11.1% | nt | -18.0% | -14.7% | -12.4% | -86.8*
C[C@H](CO)NS(=O)(=O)c1cc(Cl)ccc1F | 4.6%[46.1 µM] | nt | nt | nt | nt | nt
Cc1ccc(NC(=O)c2cnc3sc(N4CCOCC4)nn3c2=O)cc1N(C)C | nt | nt | 31.6µM* | 7.4%[46.1 µM] | nt | -2.1
O=c1c(-c2cc(F)cc(F)c2)nc2cncnc2n1-c1ccccc1 | nt | 5.1% | -10.4% | nt | nt | nt
CC(=O)C1=C(c2cccc([N+](=O)[O-])c2)N(C(C)=O)n2c(C)nnc2S1 | ? | 1.1% | ? | ? | ? | -93.3*
CCn1cc(CN2CCC(C(=O)Nc3cccc(-c4cccc(OC)c4)c3)CC2)cn1 | -1.1% | 1.3% | -5.3% | 20.7% | 4.0% | 10.2
COc1ccc(CNC(=O)c2cnn(-c3ncc4c(n3)-c3ccccc3CC4)c2C)cc1OC | nt | nt | 33.9% | nt | nt | nt
